High-throughput results from PubChem BioAssay.
FECH block: blocks human mitochondrial ferrochelatase activity; purified FECH, Ni-mesoporphyrin absorbance 550 nm; P22830; calls only at 10 µM (by protocol); actives 3.3% (n = 20,000);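 active means enzyme reaction rate more than 3 SD below the solvent-only control wells on the same plate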;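 further: lower slope than DMSO wells means FECH inhibition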
Target sequence (P22830 whole entry, looked up): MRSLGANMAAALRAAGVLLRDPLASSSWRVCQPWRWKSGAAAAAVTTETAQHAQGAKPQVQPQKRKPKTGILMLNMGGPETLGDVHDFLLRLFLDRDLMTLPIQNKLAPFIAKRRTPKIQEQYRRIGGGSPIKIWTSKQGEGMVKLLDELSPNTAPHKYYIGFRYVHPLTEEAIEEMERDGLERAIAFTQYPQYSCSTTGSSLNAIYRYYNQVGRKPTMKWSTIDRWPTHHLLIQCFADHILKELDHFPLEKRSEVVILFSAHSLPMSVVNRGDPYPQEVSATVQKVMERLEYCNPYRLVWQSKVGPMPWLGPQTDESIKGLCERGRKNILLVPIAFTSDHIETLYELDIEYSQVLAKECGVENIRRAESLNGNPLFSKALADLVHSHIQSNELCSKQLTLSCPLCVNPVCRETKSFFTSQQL
Calls only; n = inactive; + = active, no number. Shown is part of a subset that was picked to be rich in hits.

SMILES	FECH block
COc1ccc(N2C(=O)N(CC(=O)NCCc3ccccc3)c3ccccc3S2(=O)=O)cc1OC	n
Cc1ccc(NC(=O)CN2CCN(Cc3ccc(F)cc3)S2(=O)=O)c(C)c1	n
Cc1cc(C)n(C2CN(C(=O)CCc3c(C)nn(C)c3C)C2)n1	n
CCN1CCN(CCNC(=O)c2cccn2-c2nnc(N3CCCCC3)s2)CC1	n
CC(C)c1cc(=O)n2[nH]c(CNc3cccc(C(F)(F)F)c3)nc2n1	+
CC(=O)N1c2ccc(S(=O)(=O)N3CCCCC3)cc2CC1C(=O)NCCCN1CCCC1 (stereo not given)	n
COc1ccc(-n2ccnc2C2CCOC2)cn1 (stereo not given)	n
Cc1ccc(Nc2nc(NCC(C)O)nc3c2cnn3-c2ccccc2)cc1C (stereo not given)	n
CCOCCCNC(=O)CN1c2ccc(CC)cc2-c2ccccc2S1(=O)=O	+
COc1ccc(NC(=O)CN2CCCN(Cc3ccc(C)cc3)S2(=O)=O)cc1	n
CC(=O)Nc1cccc(-c2ncc(C(F)(F)F)cc2Cl)c1	n
CC(C)Cc1ccc(S(=O)(=O)N2CCN(c3cc(-c4ccc(F)cc4)ncn3)CC2)cc1	n
Cn1c(=O)n(CCOc2ccc(F)cc2)c(=O)c2cnc(-c3ccc(Cl)cc3)nc21	n
NS(=O)(=O)c1ccc(NC(=O)c2ccc(-c3nc(-c4ccccc4)no3)cc2)cc1	n
Cc1ccc(C)c(OCc2cc(C(=O)NCc3nnc4n3CCC4)no2)c1	+
COCC(C)NC(=O)CN1c2ccc(F)cc2-c2ccccc2S1(=O)=O (stereo not given)	n
CCc1c(C)nc2ncnn2c1Sc1ccc(NC(=O)c2ccco2)cc1	n
COc1ccc(-c2ccc3nc(CO)[nH]c3c2)cc1Cl	n
CSc1cccc(NC(=O)CN2CCN(Cc3ccccc3)S2(=O)=O)c1	n
CCN(CC)c1nccc(-c2cc(C(=O)O)ccn2)n1	n
Cc1cnc(C)c(-c2cc(O)c3c(c2)CN(C2Cc4ccccc4C2)CCO3)n1	n
Cn1c(CNS(=O)(=O)c2ccccc2)nc2cccnc21	n
CCOC(=O)c1cc2ccsc2n1CC(=O)Nc1cc(C)ccc1C	n
Cc1ccc(N(Cc2nc3nc(C)cc(C)n3n2)C(=O)c2cccc(Cl)c2)cc1	n
FC(F)Sc1ccc(Nc2nc(N3CCOCC3)nc3c2cnn3-c2ccccc2)cc1	+
SMILES	FECH block
CCCc1nc2nc[nH]n2c(=O)c1NC(=O)Nc1ccccc1CC	n
Cc1cc(N(C)C)nc(Nc2ccc(NC(=O)c3ccc(I)cc3)cc2)n1	n
Cc1ccc(C(=O)Nc2nc3n(n2)C(c2ccc(Cl)cc2)C=C(c2ccc(C)cc2)N3)cc1 (stereo not given)	+
CCc1nn(-c2ccccc2)c(NC(=O)C2=CC(=O)CC(C)(C)O2)c1C	n
COc1ccc(Cn2c(CNC(=O)C3CC3)nc3cccnc32)cc1	n
CCN1C(SCC(=O)N2CCN(c3ccccc3)CC2)=NS(=O)(=O)c2ccccc21	+
Cc1cccc(CN2CCCN(CC(=O)Nc3cc(Cl)ccc3C)S2(=O)=O)c1	+
CCc1ccc(NC(=O)Nc2ccc(Sc3cc(CC)nc4nc(C)nn34)cc2)cc1	n
Cc1ccc(CN2CCCN(CC(=O)Nc3ccc(C)cc3C)S2(=O)=O)cc1	n
COc1ccc(C(=O)Nc2ccc(Nc3nc(C)cc(Nc4ccccc4)n3)cc2)cc1	n
COc1ccccc1-n1nc(C(C)C)nc1Cn1ccc(=O)[nH]c1=O	n
CN(C)C(=O)c1ccc(-c2ccc(COCCN)cc2)cc1	+
Cc1ccc(Nc2nc(N3CCOCC3)nc3c2cnn3-c2ccccc2)cc1C	n
COc1cccc(-c2cc(N3CCN(S(=O)(=O)c4ccc(F)cc4)CC3)ncn2)c1	n
Cc1ccc(OCc2cc(=O)n3oc(C)cc3n2)c(NC(=O)CC(C)C)c1	n
CCn1cc(NC(=O)c2cccc(CN3CC[C@@H]4CCCC[C@H]4C3)c2)nn1	n
Cc1c(Cl)cccc1Nc1c(-c2ccc3c(c2)CCCC3)c(=O)c1=O	n
COC(=O)c1ccc(-c2noc(CN3CC=CC3)n2)cc1	n
Cc1ccc(C(=O)N2CCc3c(c(C(=O)NCc4ccccc4)nn3C)C2)cc1	+
Cc1ccc(-c2cc(N3CCN(S(=O)(=O)c4c(C)noc4C)CC3)ncn2)cc1	n
COc1cccc(OCC(=O)Nc2cc(C)nn2-c2ncnc3c2cnn3-c2cccc(C)c2C)c1	n
CC(C)Cc1nnc2sc(C3CC(=O)N(c4cccc(F)c4)C3)nn12 (stereo not given)	n
O=C(CN1C(=O)CC(c2ccc(Br)s2)=Nc2ccccc21)NCc1ccc2c(c1)OCO2	n
COc1ccccc1NCc1cc(=O)n2[nH]c(NCc3ccccc3)nc2n1	n
CSc1cccc(NC(=O)CN2CCN(Cc3ccccc3C)S2(=O)=O)c1	+
SMILES	FECH block
CCc1nc2nc(C)c(NC(=O)Nc3ccc(C)c(Cl)c3)c(=O)n2[nH]1	n
O=c1cc(CNc2ccc(Br)cc2)nc2nc(NCc3ccc(F)cc3)[nH]n12	n
CC(C)C1C(=O)NCCN1C(=O)c1cc(=O)c2ccccc2[nH]1 (stereo not given)	n
Oc1ccc(-c2ccc(-c3nc(Cc4ccccc4)no3)cn2)cc1	n
Cc1ccc(C)c(OCC(=O)N2CCCCC2CCO)c1C (stereo not given)	n
CCc1cccc(NC(=O)CN2CCN(Cc3ccccc3Cl)S2(=O)=O)c1	n
CC(C)c1ccc(NC(=O)CSc2nc(-c3ccc4c(c3)OCO4)nc3cc(=O)[nH]n23)cc1	n
CCCc1cc(=O)n2[nH]c(CNc3ccccc3)nc2n1	+
COc1ccc(Nc2cc(C)nc(Nc3ccc(NC(=O)C4CCCCC4)cc3)n2)cc1	n
Cc1ccc(NCc2nc3nc(C(C)C)cc(=O)n3[nH]2)cc1Cl	+
CC(C)CN(CC(C)C)c1ncc(NS(=O)(=O)c2ccccc2)cc1C(=O)O	n
CCc1ccc(-n2c(CN3CCN(S(=O)(=O)c4ccc(C)cc4)CC3)nc3cccnc32)cc1	n
O=c1cc(CNc2ccccc2)nc2nc(NCc3ccccc3)[nH]n12	n
CSc1nnc(CC2CCN(C/C=C/c3ccco3)CC2)n1C	n
CCOc1ccccc1C(=O)Nc1cc(C)nn1-c1ncnc2c1cnn2-c1ccc(C)cc1C	n
COCCNc1nc(Nc2ccc(OC)cc2)c2cnn(-c3ccccc3)c2n1	n
Cc1ccc(NS(=O)(=O)c2cc(C(=O)N3CCCCC3)cs2)cc1C	n
CCc1ccc2c(c1)-c1ccccc1S(=O)(=O)N2CC(=O)N1CCN(C)CC1	+
CC(=O)N1c2ccc(S(=O)(=O)N3CCCCC3)cc2CC1C(=O)Nc1nc2ccccc2s1 (stereo not given)	n
CC(C)NC(=O)[C@@H]1C[C@H](N)CN1C(=O)c1cccc2c3c([nH]c12)CCCC3	+
CCOc1cccc(CN2CCC(Cc3nnc(SC)n3C)CC2)c1O	n
Cc1cnc(-n2cnnc2)c(-c2cc3ccccc3o2)c1	n
O=C(NCCCN1CCN(c2ccc(F)cc2)CC1)C1CCCN1c1nnc(N2CCCC2=O)s1 (stereo not given)	+
CCN(CC)S(=O)(=O)N1CCC(C(=O)Nc2cccc(CCc3nc4ccccc4n3C)c2)CC1	+
Cc1ccc(S(=O)(=O)N2CCC(CC(=O)N3CCN(c4ccccc4)CC3)CC2)cc1	n
CCN1C(SCC(=O)N(C)c2ccccc2)=NS(=O)(=O)c2ccccc21	+
